Among the data in ChEMBL document CHEMBL3988442, “University of Dundee, Small-Polar-MMV Screening Library” (2021) are Percent Effect values, retold here.

For some of these results: Entries with a potency or affinity are not part of this list.

Holding throughout (design): scale not given: direction of the effect not stated beside the values
For experiment [1], the target named is Protein translocase subunit SecA (Escherichia coli (strain K12)) (UniProt P10408). The experiment can be described thus: Assay to Identify E. coli SecA ATPase Inhibitors. The format is functional. The note with it: 30 µM.
Protein translocase subunit SecA (Escherichia coli (strain K12)), sequence (P10408 whole entry): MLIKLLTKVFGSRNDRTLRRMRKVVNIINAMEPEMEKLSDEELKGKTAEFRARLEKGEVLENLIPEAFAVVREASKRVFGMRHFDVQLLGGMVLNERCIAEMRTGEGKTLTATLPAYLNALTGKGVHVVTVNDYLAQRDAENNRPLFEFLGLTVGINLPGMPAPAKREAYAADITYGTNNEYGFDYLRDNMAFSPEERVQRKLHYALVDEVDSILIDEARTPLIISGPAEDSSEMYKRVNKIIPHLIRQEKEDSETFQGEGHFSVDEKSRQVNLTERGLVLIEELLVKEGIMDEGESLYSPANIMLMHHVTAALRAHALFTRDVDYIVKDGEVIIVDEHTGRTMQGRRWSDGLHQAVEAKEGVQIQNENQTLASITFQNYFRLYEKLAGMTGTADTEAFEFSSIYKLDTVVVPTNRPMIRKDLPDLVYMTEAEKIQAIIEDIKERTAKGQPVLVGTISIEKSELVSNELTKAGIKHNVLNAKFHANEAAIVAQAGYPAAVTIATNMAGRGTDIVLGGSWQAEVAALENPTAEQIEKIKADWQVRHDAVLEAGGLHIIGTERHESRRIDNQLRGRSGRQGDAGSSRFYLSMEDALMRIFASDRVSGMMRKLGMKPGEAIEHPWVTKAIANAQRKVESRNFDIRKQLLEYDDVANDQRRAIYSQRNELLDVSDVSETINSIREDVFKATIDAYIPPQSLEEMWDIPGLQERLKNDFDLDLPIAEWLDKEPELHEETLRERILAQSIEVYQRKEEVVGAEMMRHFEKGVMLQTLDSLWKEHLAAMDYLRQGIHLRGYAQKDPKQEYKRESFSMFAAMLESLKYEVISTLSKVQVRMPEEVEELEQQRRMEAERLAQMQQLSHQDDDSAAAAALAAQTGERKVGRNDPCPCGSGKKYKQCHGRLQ
For experiment [2], the target named is T1, Ubiquitin-activating enzyme e1, putative (Leishmania donovani (strain BPK282A1)) (UniProt E9BSI1).
T1 sequence (whole entry): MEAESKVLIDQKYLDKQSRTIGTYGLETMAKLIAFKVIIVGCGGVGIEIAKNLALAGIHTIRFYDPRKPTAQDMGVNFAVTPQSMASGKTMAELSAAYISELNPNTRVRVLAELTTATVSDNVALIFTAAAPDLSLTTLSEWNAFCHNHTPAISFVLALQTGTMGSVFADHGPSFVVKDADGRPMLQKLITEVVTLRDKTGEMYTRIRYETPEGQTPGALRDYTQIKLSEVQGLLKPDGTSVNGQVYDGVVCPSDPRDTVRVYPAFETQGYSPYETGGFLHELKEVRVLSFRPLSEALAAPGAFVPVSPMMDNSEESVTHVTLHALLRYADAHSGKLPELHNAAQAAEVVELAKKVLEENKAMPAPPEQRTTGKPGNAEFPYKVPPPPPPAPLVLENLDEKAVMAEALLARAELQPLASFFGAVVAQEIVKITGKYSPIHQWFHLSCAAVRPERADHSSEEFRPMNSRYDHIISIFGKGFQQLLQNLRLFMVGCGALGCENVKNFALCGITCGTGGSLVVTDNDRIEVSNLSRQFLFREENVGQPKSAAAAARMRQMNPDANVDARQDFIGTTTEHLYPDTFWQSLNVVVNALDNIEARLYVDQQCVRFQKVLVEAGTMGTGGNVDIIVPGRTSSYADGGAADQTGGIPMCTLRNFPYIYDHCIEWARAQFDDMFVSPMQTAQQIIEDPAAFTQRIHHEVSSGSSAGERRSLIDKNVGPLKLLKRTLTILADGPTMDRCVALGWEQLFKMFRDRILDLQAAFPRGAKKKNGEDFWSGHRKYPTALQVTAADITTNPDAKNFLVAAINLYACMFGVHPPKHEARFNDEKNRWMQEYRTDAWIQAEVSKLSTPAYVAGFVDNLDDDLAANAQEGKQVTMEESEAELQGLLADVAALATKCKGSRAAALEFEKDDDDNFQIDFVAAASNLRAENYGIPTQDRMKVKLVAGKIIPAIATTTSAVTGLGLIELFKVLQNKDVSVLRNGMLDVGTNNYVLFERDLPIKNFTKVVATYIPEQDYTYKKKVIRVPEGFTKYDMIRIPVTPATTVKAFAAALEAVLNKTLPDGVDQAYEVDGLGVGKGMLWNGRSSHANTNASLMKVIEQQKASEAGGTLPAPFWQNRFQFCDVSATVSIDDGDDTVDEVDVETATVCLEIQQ
The experiment can be described thus: Leishmania donovani Ubiquitin Activating Enzyme (LdE1). The format is functional. Conditions: 30 µM.

Experiment [3] has as its target AMP-activated protein kinase, AMPK (Homo sapiens) (UniProt P54646+O43741+P54619+Q9UGJ0+Q9Y478+Q13131+Q9UGI9). The experiment can be described thus: AMP-dependent Kinase enzyme assay. An in vitro enzyme assay that detects ADP turnover that is directly proportional to AMPK activity. This uses naive AMPK that is activated during the assay with MK-8722. The format is functional. Conditions: 30 µM.

Experiment [4] concerns the target Sialic acid-binding Ig-like lectin 9 (Homo sapiens) (UniProt Q9Y336). The experiment can be described thus: Hs-Siglec9 ALPHAscreen SOP 20170721. Conditions: 10 µM. A general note: In Alpha technology, singlet oxygen from a donor bead excites a nearby acceptor bead.
The next experiment concerns Trypanosoma cruzi. Put plainly: Trypanosoma cruzi phosphomannomutase and mannose-1-phosphate guanylyltransferase assay. The note with it: 10 µM. The format is functional.
Experiment [5] concerns the target T2, Arginase-2, mitochondrial (Homo sapiens) (UniProt P78540).
T2 sequence (whole entry): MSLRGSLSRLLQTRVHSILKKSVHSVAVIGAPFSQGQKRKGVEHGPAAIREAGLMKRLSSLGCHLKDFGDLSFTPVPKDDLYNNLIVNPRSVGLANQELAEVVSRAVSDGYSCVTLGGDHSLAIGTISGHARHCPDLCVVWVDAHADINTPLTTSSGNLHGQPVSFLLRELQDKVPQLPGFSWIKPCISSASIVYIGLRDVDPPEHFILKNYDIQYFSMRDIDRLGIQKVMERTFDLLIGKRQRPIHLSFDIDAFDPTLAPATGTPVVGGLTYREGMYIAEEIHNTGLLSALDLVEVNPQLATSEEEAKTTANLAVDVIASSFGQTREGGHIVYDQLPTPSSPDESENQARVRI
Put plainly: in vitro enzyme assay to detect the production of urea directly proportional to the activity of Arginase II. Further: in the data most compounds retested in dose-response had high values. The format is functional. Conditions: 33.3 µM.

The target in experiment [6] is T3, Proteasome subunit beta (Trypanosoma cruzi) (UniProt O96673).
T3 sequence (whole entry): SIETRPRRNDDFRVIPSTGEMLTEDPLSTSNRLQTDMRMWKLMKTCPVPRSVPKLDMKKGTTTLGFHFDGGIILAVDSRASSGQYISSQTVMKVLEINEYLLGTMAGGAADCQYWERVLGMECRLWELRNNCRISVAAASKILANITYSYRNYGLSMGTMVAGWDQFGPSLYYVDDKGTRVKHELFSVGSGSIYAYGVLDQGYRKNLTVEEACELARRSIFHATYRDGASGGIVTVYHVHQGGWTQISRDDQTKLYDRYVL
The experiment can be described thus: Trypanosoma cruzi proteasome chymotrypsin-like activity (TcProtChymo) assay. Further: in the data most compounds retested in dose-response had high values. The format is functional. Conditions: 9.37 µM.

Another experiment is filed under the species Homo sapiens. Put plainly: To identify inhibition of the IFN signalling (Jak-Stat) pathway via expression of an eGFP reporter gene under the control of an IFN-stimulated response element (ISRE) containing MxA promoter. The note with it: 30 µM. The format is functional. Background: In a reporter assay the amount or activity of a reporter protein is the signal.

Experiment [7] deals with T4, Tyrosyl-tRNA synthetase, putative (Trypanosoma cruzi (strain CL Brener)) (UniProt Q4DSP6).
T4 sequence (whole entry): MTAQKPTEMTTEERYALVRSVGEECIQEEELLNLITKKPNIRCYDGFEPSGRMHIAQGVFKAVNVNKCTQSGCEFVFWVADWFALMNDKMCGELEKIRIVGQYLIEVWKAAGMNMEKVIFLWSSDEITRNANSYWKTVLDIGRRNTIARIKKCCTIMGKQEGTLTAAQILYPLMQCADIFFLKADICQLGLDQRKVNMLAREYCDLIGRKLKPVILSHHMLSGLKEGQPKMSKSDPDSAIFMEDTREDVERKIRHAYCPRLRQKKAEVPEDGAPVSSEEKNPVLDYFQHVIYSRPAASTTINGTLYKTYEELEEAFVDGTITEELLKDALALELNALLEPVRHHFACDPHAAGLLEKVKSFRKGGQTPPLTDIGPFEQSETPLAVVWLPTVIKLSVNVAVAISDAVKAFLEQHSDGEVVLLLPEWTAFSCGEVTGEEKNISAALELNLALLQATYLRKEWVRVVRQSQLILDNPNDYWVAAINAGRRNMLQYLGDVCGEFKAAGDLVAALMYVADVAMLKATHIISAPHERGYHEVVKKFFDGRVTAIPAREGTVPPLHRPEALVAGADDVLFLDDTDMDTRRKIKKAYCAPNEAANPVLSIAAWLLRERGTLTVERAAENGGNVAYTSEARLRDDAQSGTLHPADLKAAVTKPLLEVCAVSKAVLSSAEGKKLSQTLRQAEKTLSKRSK
Put plainly: Trypanosoma cruzi tyrosyl tRNA synthetase (TcYRS) _High Tyrosine SOP. Further: in the data most compounds retested in dose-response had high values. The format is functional. The note with it: 30 µM.

Experiment [8] addresses T4, Tyrosyl-tRNA synthetase, putative (Trypanosoma cruzi (strain CL Brener)). The experiment can be described thus: Trypanosoma cruzi tyrosyl tRNA synthetase (TcYRS) SOP. The format is functional. The note with it: 30 µM.
Experiment [9] addresses Chromo domain-containing protein 1 (Saccharomyces cerevisiae (strain ATCC 204508 / S288c) (Baker's yeast)) (UniProt P32657). Put plainly: ScCHD-1 Enzyme Inhibition Assay. Further: in the data most compounds retested in dose-response had high values. The format is functional. The note with it: 30 µM.

Sialic acid-binding Ig-like lectin 9 (Homo sapiens), sequence (Q9Y336 whole entry): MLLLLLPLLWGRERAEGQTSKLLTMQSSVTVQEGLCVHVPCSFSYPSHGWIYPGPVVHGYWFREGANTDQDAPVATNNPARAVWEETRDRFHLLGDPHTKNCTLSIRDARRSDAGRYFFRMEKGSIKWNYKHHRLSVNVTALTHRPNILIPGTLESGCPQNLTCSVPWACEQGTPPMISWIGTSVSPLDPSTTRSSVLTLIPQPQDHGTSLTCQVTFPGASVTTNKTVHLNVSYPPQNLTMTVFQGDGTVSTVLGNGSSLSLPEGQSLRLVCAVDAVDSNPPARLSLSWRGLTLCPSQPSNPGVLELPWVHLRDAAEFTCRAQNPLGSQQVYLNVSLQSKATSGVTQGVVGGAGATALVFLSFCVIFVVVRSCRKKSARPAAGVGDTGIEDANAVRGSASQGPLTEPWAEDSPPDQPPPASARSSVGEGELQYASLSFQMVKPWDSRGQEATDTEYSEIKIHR
Chromo domain-containing protein 1 (Saccharomyces cerevisiae (strain ATCC 204508 / S288c) (Baker's yeast)), sequence (P32657 whole entry, the tested form may be a part): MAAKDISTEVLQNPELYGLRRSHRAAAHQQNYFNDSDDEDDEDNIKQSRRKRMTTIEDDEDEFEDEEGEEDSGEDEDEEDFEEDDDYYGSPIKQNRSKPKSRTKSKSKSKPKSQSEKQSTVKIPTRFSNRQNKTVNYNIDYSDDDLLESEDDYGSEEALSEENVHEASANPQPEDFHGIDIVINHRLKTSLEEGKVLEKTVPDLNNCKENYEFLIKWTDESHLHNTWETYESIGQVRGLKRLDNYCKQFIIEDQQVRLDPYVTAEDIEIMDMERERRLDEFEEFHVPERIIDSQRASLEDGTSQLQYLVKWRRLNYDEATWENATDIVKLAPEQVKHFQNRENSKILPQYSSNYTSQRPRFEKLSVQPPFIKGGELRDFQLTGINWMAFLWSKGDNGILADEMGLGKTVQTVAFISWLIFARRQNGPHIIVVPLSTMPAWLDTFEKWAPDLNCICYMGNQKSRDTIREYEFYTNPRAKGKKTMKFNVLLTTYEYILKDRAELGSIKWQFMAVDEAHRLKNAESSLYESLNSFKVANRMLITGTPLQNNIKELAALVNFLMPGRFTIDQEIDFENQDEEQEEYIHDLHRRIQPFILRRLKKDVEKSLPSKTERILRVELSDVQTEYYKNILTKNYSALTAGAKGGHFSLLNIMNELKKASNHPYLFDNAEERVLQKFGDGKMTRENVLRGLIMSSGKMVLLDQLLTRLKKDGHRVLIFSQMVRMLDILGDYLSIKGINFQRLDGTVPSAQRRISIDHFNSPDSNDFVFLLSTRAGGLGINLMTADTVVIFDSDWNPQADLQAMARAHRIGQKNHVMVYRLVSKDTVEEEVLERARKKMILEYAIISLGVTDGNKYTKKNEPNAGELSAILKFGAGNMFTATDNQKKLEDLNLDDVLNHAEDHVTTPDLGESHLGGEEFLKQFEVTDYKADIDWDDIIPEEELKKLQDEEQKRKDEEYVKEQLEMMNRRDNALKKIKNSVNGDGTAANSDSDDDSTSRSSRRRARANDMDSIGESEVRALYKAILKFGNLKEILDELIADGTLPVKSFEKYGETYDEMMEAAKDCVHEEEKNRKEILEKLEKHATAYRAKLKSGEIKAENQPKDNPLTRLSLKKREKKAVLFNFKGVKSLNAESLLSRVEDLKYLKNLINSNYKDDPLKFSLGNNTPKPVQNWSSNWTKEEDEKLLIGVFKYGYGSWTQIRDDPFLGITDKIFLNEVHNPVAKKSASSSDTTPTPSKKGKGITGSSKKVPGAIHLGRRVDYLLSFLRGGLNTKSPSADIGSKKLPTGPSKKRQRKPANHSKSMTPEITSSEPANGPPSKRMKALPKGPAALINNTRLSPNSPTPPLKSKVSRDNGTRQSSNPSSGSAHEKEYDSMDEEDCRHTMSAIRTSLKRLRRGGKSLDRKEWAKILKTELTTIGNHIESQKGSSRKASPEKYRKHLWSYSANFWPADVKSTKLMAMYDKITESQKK

In the case of `COc1ccc(Br)c(C(=O)NCC2CCN(S(=O)(=O)C3CC3)CC2)c1`, the Percent Effect in experiment [1] was -4.34%; in experiment [2], 19.2%; in experiment [3], -7.39%; in experiment [4] it was 14%; in the experiment on Trypanosoma cruzi, 6.07%; in experiment [5], -3.18%. Further, the Percent Effect in experiment [6] was 19.5%; in the experiment filed under Homo sapiens, 20.3%; in experiment [7] it was 4.3%; in [8] it was 17.5%; in [9], -9.38%.
Take `N#Cc1cn(C2CC2)c(=O)n(CC(O)c2ccc(OC(F)F)cc2)c1=O` (stereo unspecified): the Percent Effect in experiment [1] was -5.26%; in experiment [2], 15.8%; in [3] it was -4.7%; in experiment [4], 7.1%; in the experiment on Trypanosoma cruzi, 6.01%; in experiment [5] it was 0%. The Percent Effect is 11.2% in [6]; 3.44% in the experiment filed under Homo sapiens; 0.49% in [7]; 17.1% in experiment [8]; -12.4% in [9].
Take `CCc1nc(C)c(C(=O)NCCNc2ncccn2)s1`: the Percent Effect was -4.61% in experiment [1]; 15.8% in experiment [2]; -1.87% in experiment [3]; -4.05% in experiment [4]; -2.52% with Trypanosoma cruzi; 0% in experiment [5]. The Percent Effect in experiment [6] is 2.28%; in the experiment listed under Homo sapiens, -2.51%; in experiment [7], 9.36%; in experiment [8], 16.1%; in experiment [9], -3.7%.
`CCS(=O)(=O)N1CCC(c2nnc(CN3CCCC3)n2C2CC2)CC1`: the Percent Effect in experiment [1] was -1.74%; in experiment [2], 8%; in [3], -4.77%; in [4] it was 9.36%; with Trypanosoma cruzi, 2.82%; in [5] it was 12.5%. Also, the Percent Effect in [6] is 3.49%; in the experiment listed under Homo sapiens it was 19.7%; in [7], 7.1%; in experiment [8] it was 16.1%; in experiment [9] it was -7.31%.
For `CC(=O)c1c(F)cccc1N1CCC(Cc2cccnc2)CC1`, the Percent Effect in experiment [1] was -2.45%; in experiment [2] it was 8.22%; in experiment [3], -4.3%; in [4], 3.69%; in the experiment on Trypanosoma cruzi, 6.15%; in [5], 2.4%. For the same compound, the Percent Effect in experiment [6] was -1.46%; in the experiment listed under Homo sapiens, 57.7%; in experiment [7], 7.29%; in [8], 13.6%; in experiment [9] it was -9.38%.
Consider `Cc1cnn(CCNCc2ccccc2OCc2cccnc2)c1`, for which the Percent Effect was -4.98% in experiment [1]; -3.8% in experiment [2]; 2.64% in [3]; 6.26% in experiment [4]; -1.95% in the experiment with Trypanosoma cruzi; 1.5% in experiment [5]. The Percent Effect in [6] is 17%; in the experiment listed under Homo sapiens, 5.87%; in experiment [7], 5.21%; in experiment [8], 5.06%; in experiment [9], -13%.
On to `CCCC(=O)NCc1cc(Br)c(OC)c(OC)c1`, for which the Percent Effect in experiment [1] was -2.9%; in experiment [2], 8%; in experiment [3] it was -3.19%; in experiment [4], 14.4%; with Trypanosoma cruzi, 6.72%; in [5] it was 15.6%. In addition, the Percent Effect in experiment [6] was 5.41%; in the experiment filed under Homo sapiens, 25.5%; in experiment [7], 2.73%; in experiment [8] it was 13.6%; in [9] it was -8.52%.
As for `CC(C(=O)NCc1ccc(-n2cncn2)nc1)n1ccnc1` (stereo unspecified), the Percent Effect in [1] was -3.77%; in experiment [2], 2.6%; in [3], 0.227%; in experiment [4] it was 15%; with Trypanosoma cruzi, 2.25%; in experiment [5], 1.05%. Also, the Percent Effect in experiment [6] was -1.21%; in the experiment filed under Homo sapiens, -15.5%; in experiment [7], 2.86%; in experiment [8], 2.35%; in experiment [9] it was -8.54%.
`c1ccc(OCCCNCCn2cccn2)cc1`: the Percent Effect in experiment [1] was -4.38%; in experiment [2], 1.27%; in [3], -0.45%; in experiment [4], 4.63%; with Trypanosoma cruzi it was 4%; in [5], -2.8%. Also, the Percent Effect is 3.94% in experiment [6]; -1.21% in the experiment listed under Homo sapiens; 5.21% in experiment [7]; 10.1% in [8]; -18.9% in [9].
On to `COc1ccc2c(c1)CCN(CCC(=O)NC1CCCCC1)CC2`, for which the Percent Effect in experiment [1] was -1.36%; in [2] it was 2.7%; in [3], -5.04%; in [4] it was 1.78%; with Trypanosoma cruzi it was 5.41%; in experiment [5], -1.43%. Further, the Percent Effect was 15.3% in [6]; 14.6% in the experiment listed under Homo sapiens; 6.88% in experiment [7]; 12.2% in [8]; -1.4% in [9].
Turning to `CCC(CC)c1cc(CNC(=O)N2CCOC(C)C2)on1` (stereo unspecified), the Percent Effect in experiment [1] was -3.56%; in [2], -2.7%; in [3] it was -0.766%; in [4], -6.02%; in the experiment on Trypanosoma cruzi, -1.86%; in experiment [5] it was 2.23%. Further, the Percent Effect is -2.66% in experiment [6]; 3.72% in the experiment listed under Homo sapiens; 3.23% in experiment [7]; 1.24% in experiment [8]; 0.0369% in experiment [9].
